Assay results from PubChem BioAssay AID686978 (National Center for Advancing Translational Sciences (NCATS), 2013).
Screen size: about 420,000 compounds; about 64,000 (15%) were called active. About 27% were inconclusive and are not listed. The list is a sample of the results. Values without a mark were called inactive. Calls follow the shape of the dose curve; as a rule, active = well fitted inhibition curve with a large enough effect; inconclusive = small, poorly fitted or top-dose-only effect; inactive = flat fitted curve, though single readings scatter. Square brackets hold non-standard residues; d marks the D form. Peptide text beside a SMILES is read from it. ξ: configuration not given here. Ac5c = NC1(C(=O)O)CCCC1; ξS = NC(CO)C(=O)O

Experiment: qHTS for Inhibitors of human tyrosyl-DNA phosphodiesterase 1 (TDP1): qHTS in cells in absence of CPT; also: nearly all actives have a fitted effect of over 55% in size
Conditions: DT40 Tdp1-/- hTDP1 cells, no CPT, ATP luminescence, 48 h; activity change, negative = growth inhibition: at 46.2 µM (top of the series)
Procedure, shortened: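 Growth kinetics read by CellTiter-Glo luminescence after ≥48 hr at 37 °C. Cells: DT40 Tdp1-/- stably carrying human TDP1, 400 per well, compound exposure in the absence of CPT (DMSO vehicle).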
% is scaled to controls: 0 for no effect and ±100 for the full control effect; potency is read from the fitted curve at half-maximal effect.

First: Cc1ccc(/C=C/C(=O)O)cc1S(=O)(=O)N1CCC(Cc2ccccc2)CC1
Second: O=C(O)C1CCCN(S(=O)(=O)c2cccc3cccnc23)C1 (centres undefined)
The “activity change, negative = growth inhibition” value of the first is higher: 4.06% for the first, -2.56% for the second.

Compared with CCOC(=O)C(CO)NC(=O)C1(NC(C)=O)CCCC1 (centres undefined) (Ac-[Ac5c]-[ξS]-OEt), CCOC(=O)C1CCN(C(=O)COc2cc(C)c(Br)c(C)c2)CC1 is lower in “activity change, negative = growth inhibition” value: 18.1% for the first, -22.3% for the second.

Compared with CC1=NNC(=O)C1CCC(=O)N/N=C(\C)c1ccc(Cl)cc1 (centres undefined), COc1ccc(/C(C)=N/NC(=O)c2ccc3nc[nH]c3c2)cc1 is higher in “activity change, negative = growth inhibition” value: -2.58% for the first, 1.6% for the second.

First: COc1ccc(C/C(C)=N/NC(=O)c2ccncc2)cc1
Second: C/C(=N\NC(=O)Cc1ccc(Br)cc1)c1cccnc1
The “activity change, negative = growth inhibition” value of the first is higher: 10.6% for the first, 6% for the second.

Compared with CNC(=S)N1CCN(c2ccccn2)CC1, Cc1cccc(C)c1NC(=S)N1CCCCCC1 is lower in “activity change, negative = growth inhibition” value: 0.242% for the first, -7.49% for the second.

Going from C/C(CC(=O)Nc1ccc(N(C)C)cc1)=N\NC(=O)c1ccccc1F to O=C(Nc1ccc(NC(=O)c2ccccc2F)cc1)c1ccccc1F, the “activity change, negative = growth inhibition” value falls from 6.54% to -0.0635%.

Compared with CCN(CC(=O)Nc1cc(Cl)ccc1C)C(=O)Cn1c(=O)cnc2ccccc21, CCN(CC)C(=O)Cn1cc(S(=O)(=O)CC(=O)NCc2ccc3c(c2)OCO3)c2ccccc21 is lower in “activity change, negative = growth inhibition” value: 4.61% for the first, -2.15% for the second.

Going from Cc1ccc(CC(=O)N(C)CC(=O)N(CC(C)C)c2c(N)n(CC(C)C)c(=O)[nH]c2=O)cc1C to CC(C)C(=O)Nc1c(O)c2ccccc2[nH]c1=O, the “activity change, negative = growth inhibition” value falls from -14.8% to -18.3%.

Going from O=C(COC(=O)c1ncc(Cl)c(Cl)c1Cl)NCc1cccs1 to CCOC(=O)c1sc2nc(SC)nc(-c3ccccc3)c2c1N, the “activity change, negative = growth inhibition” value falls from 9.23% to -8.81%.

First: Cc1ccccc1/C=C\c1nc(O)c([N+](=O)[O-])c(=O)[nH]1
Second: Cc1sc2nc(CC(N)=O)[nH]c(=O)c2c1-c1ccccc1
The “activity change, negative = growth inhibition” value of the first is lower: 1.57% for the first, 1.96% for the second.

First: Cc1ccc(NC(=O)COc2ccc(/C=N\NC(=O)c3cccnc3)cc2)cc1C
Second: Cc1cccc(NC(=O)/C(=C\c2ccco2)NC(=O)c2ccccc2)c1
The “activity change, negative = growth inhibition” value of the first is lower: -4.49% for the first, 5.21% for the second.

Compared with CCOc1cc2c(Cl)ncnc2c(OCC)c1OCC, CCOc1ccc(S(=O)(=O)n2ccnc2)c2ccccc12 is higher in “activity change, negative = growth inhibition” value: -0.504% for the first, 0.648% for the second.

First: O=S(=O)(Nc1ccc(OC(F)(F)F)cc1)c1cccc2nonc12
Second: CCCCC(NS(=O)(=O)c1ccc(C)cc1)C(=O)Oc1ccc2c3c(c(=O)oc2c1)CCC3 (centres undefined)
The “activity change, negative = growth inhibition” value of the first is higher: -26.6% for the first, -29% for the second.

First: CC[C@@H]1CC2=C(C(=O)OC(C)(C)O2)[C@@H](CC)O1
Second: CC(C)C1CC2=C(C(=O)OC(C)(C)O2)C(c2ccc(F)cc2)O1 (centres undefined)
The “activity change, negative = growth inhibition” value of the first is lower: -9.09% for the first, -0.527% for the second.

Compared with CN(C)c1nc(-c2cccnc2)nc(-c2ccc(Cl)cc2)c1C#N, CCc1c(-c2ccccc2)nc(N)c(C#N)c1-c1cccs1 is higher in “activity change, negative = growth inhibition” value: -26.8% for the first, -7.76% for the second.

Going from CN(C)C(=O)Cn1c(=O)n(S(=O)(=O)c2ccccc2)c2ccccc21 to Cc1nn(C)cc1C(=O)c1ccccc1, the “activity change, negative = growth inhibition” value rises from 1.81% to 1.93%.

Going from Cc1ccc(-c2noc(CCC(N)=O)n2)cc1 to CCNC(=O)CCc1nc(-c2ccc(C)cc2)no1, the “activity change, negative = growth inhibition” value falls from -15.8% to -26.5%.

First: CC(C)CC(=O)N=C1SC2CS(=O)(=O)CC2N1CCc1ccccc1 (centres undefined)
Second: CCOC(=O)C1CCN(Cc2ccc(-c3ccccc3)cc2)CC1
The “activity change, negative = growth inhibition” value of the first is lower: -18.7% for the first, 3.59% for the second.

First: CCOC(=O)C1CCCN(C(=O)c2cccc3ccccc23)CC1 (centres undefined)
Second: CCOC(=O)C1CCN(Cc2nnc(-c3cccc(Br)c3)o2)CC1
The “activity change, negative = growth inhibition” value of the first is lower: -29.7% for the first, -4.65% for the second.

Going from O=C(O)CCC(=O)Nc1ccc(N2CCOCC2)cc1 to CC(=O)Nc1ccc(NC(=O)c2sc3nc4c(c(-c5ccc(C)cc5)c3c2N)CCC4)cc1, the “activity change, negative = growth inhibition” value rises from -10.6% to -9.97%.

Going from CN(C)c1ccnc2sc(C(=O)c3ccccc3)c(N)c12 to CCC1CN(CCNC(=O)c2cccc(C)n2)Cc2cc(OC)ccc2O1 (centres undefined), the “activity change, negative = growth inhibition” value falls from -0.214% to -22.3%.

For CC(=NNC(=S)N1CCCCCC1)c1ccccn1, the Potency was 0.0164 µM (active).
For COc1ccc(CC(=O)N/N=C(\C)c2ccccn2)cc1, the Potency was 7.31 µM (active).
For C/C(=N\NC(=O)c1ccccc1F)c1ccccn1, the Potency was 0.517 µM (active).
With C/C(=N\NC(=O)Cc1ccc(Cl)cc1)c1ccccn1 the Potency was 2.31 µM (active).
For CC1(C)OC(=O)C2=C(CC(c3ccccc3)OC2CCc2ccccc2)O1 (centres undefined), the Potency was 23.1 µM (active).
For CC(=O)c1ccc(NC(=O)CCc2nc(-c3ccc(C)cc3)no2)cc1, the Potency was 16.4 µM (active).
With CCOC(=O)C1CCN(c2ncnc3c2c(-c2ccccc2)cn3-c2ccc(C)cc2)CC1 the Potency was 18.4 µM (active).
With CCOC(=O)C1CCN(c2ncnc3c2c(-c2ccccc2)cn3-c2cccc(C)c2)CC1 the Potency was 23.1 µM (active).
For CCCC1C(=O)N2C(N(C)C)=Nc3ccc(C)cc3N2C1=O (centres undefined), the Potency was “inactive”.
For Cc1cccc(NC(=O)c2sc3nc4c(c(-c5ccco5)c3c2N)CCC4)c1, the Potency was 25.9 µM (active).
For Cc1nc2sc(C(=O)c3ccccc3)c(N)c2c2c1CCCC2, the Potency was 20.6 µM (active).
In the case of NC(=O)c1sc2nc3c(c(-c4ccccc4)c2c1N)CCC3, the Potency is reported as 13 µM (active).
